The values that follow come from PubChem BioAssay (NCI).

Among the test systems are NCI-H23 lung; NCI-H226 lung; NCI-H322M lung; HOP-62 NSCLC; NCI-H460 lung; HOP-92 NSCLC; NCI-H522 lung; A549/ATCC NSCLC; 786-0 renal; COLO 205 colon; DU-145 prostate; K-562 leukemia; MALME-3M melanoma; MDA-MB-231 breast; RXF 393 renal; SF-268 CNS; SF-539 CNS; UACC-257 melanoma; M14 melanoma; SF-295 CNS.
Common to all, as to assay: NCI-60 one-dose screen, 48 h (100 = growth as untreated, 0 = no growth, -100 = all killed)
Details in all cases: 10 µM unless noted

Each structure is given as a SMILES string. Compounds without any hit were thinned out: in the full panel of roughly 83,000, 20% have a hit.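 The endpoint reported here, percent growth, reads 100 for growth as untreated, 0 for no net growth and -100 for all cells dead.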 A number with no mark means an inactive call. Calls of active or inactive are those of the source. The calls were made as follows: active = growth percent below 10; inactive = the rest.

As to `CC1CCCC(C[N+](C)(C)C)C1=O` (stereo not drawn), the growth was 109% with NCI-H23 lung; 95.4% in the test with NCI-H226 lung; 77.2% in the test on NCI-H322M lung; 106% in the test on HOP-62 NSCLC; 117% with NCI-H460 lung; 83.8% with HOP-92 NSCLC. Besides, the growth was 98.7% in the test with NCI-H522 lung; 104% with A549/ATCC NSCLC; 112% in the test with 786-0 renal; 118% in the test on COLO 205 colon; 115% in the test on DU-145 prostate; 88.3% in the test on K-562 leukemia. Moreover, the growth with MALME-3M melanoma is 76.5%; in the test on MDA-MB-231 breast, 104%; with RXF 393 renal it was 112%; in the test with SF-268 CNS it was 112%; with SF-539 CNS, 94.2%; with UACC-257 melanoma, 112%. In addition, in the test on M14 melanoma, the growth is 101%.
Consider `CCCc1cc(O)c2c3c(c(=O)oc2c1)CN(C)CC3`, for which the growth is 54.5% with NCI-H23 lung; 38.9% in the test on NCI-H226 lung; 42.9% in the test with NCI-H322M lung; 28.6% with HOP-62 NSCLC; 11.9% in the test on NCI-H460 lung; 81.6% in the test with HOP-92 NSCLC. For the same molecule, the growth is 18.4% with NCI-H522 lung; 29.1% in the test with A549/ATCC NSCLC; 55% with 786-0 renal; 21% with COLO 205 colon; 43% with DU-145 prostate; 12% with K-562 leukemia. In addition, the growth in the test with MALME-3M melanoma was -1.24% (active); in the test on MDA-MB-231 breast it was 60.4%; in the test on RXF 393 renal, 10.9%; with SF-268 CNS, 37%; with SF-539 CNS it was 31.7%; in the test with UACC-257 melanoma it was 68.5%. In addition, the growth with M14 melanoma is 16.4%.
Take `CC[C@H](C)[C@H](NC(=O)[C@H]1CCCCN1C)C(=O)N(C)[C@H](CCc1nc(C(=O)N[C@@H](Cc2ccccc2)C[C@H](C)C(=O)OC)cs1)C(C)C`: the growth is 31% with NCI-H23 lung; 28.6% with NCI-H226 lung; 40.9% in the test with NCI-H322M lung; 14.3% with HOP-62 NSCLC; 6.43% (active) in the test on NCI-H460 lung; 12.9% in the test on HOP-92 NSCLC. In addition, the growth is -14.6% (active) in the test on NCI-H522 lung; 17% in the test on A549/ATCC NSCLC; 7.3% (active) with 786-0 renal; -64.1% (active) in the test on COLO 205 colon; 6.52% (active) in the test with DU-145 prostate; 9.7% (active) in the test with K-562 leukemia. In addition, the growth in the test on MALME-3M melanoma was 65.4%; in the test on MDA-MB-231 breast, 11.8%; in the test on SF-268 CNS, 19.6%; with SF-295 CNS, 7.05% (active); in the test with SF-539 CNS, 0.775% (active); in the test with M14 melanoma, -15.3% (active).
As to `O=NNc1ccccn1`, the growth is 79.4% with NCI-H23 lung; 91.1% with NCI-H226 lung; 126% with NCI-H322M lung; 90.3% in the test with HOP-62 NSCLC; 41.7% with NCI-H460 lung; 92.1% with HOP-92 NSCLC. Moreover, the growth in the test on NCI-H522 lung was 64.3%; with A549/ATCC NSCLC, 95.1%; in the test on 786-0 renal it was 106%; in the test on COLO 205 colon, 95.8%; in the test on DU-145 prostate, 5.33% (active); in the test on K-562 leukemia it was 77.7%. In addition, the growth is 91.2% with MDA-MB-231 breast; 83.8% in the test with RXF 393 renal; 91.1% in the test with SF-268 CNS; 96% with SF-295 CNS; 94.3% with SF-539 CNS; 94.9% in the test with UACC-257 melanoma. Besides, in the test with M14 melanoma, the growth is 87.3%.
As for `COC(=O)[C@@H](C)C[C@H](Cc1ccc(F)cc1)NC(=O)c1csc([C@@H](C[C@H](C(C)C)N(C)C(=O)[C@@H](NC(=O)[C@H]2CCCCN2C)C2CC2)OC(C)=O)n1`, the growth with NCI-H23 lung was 36%; in the test on NCI-H226 lung it was 43.2%; in the test with NCI-H322M lung, 39.7%; in the test on HOP-62 NSCLC, 12.2%; in the test with NCI-H460 lung, 7% (active); with HOP-92 NSCLC, 46.6%. Further, the growth with NCI-H522 lung was -15.2% (active); in the test on A549/ATCC NSCLC, 20.1%; in the test on 786-0 renal, 13.5%; in the test with COLO 205 colon it was -73.1% (active); in the test with DU-145 prostate, 13.1%; in the test with K-562 leukemia it was 9.43% (active). The growth in the test on MALME-3M melanoma is 55.2%; in the test with MDA-MB-231 breast it was 13.3%; with SF-268 CNS, 30.9%; in the test with SF-295 CNS, 2.38% (active); with SF-539 CNS, -4.81% (active); in the test with M14 melanoma it was 1.41% (active).
`COC(=O)C12CC(NC(=O)c3csc([C@@H](C[C@H](C(C)C)N(C)C(=O)[C@@H](NC(=O)[C@H]4CCCCN4C)C(C)C)OC(C)=O)n3)(C1)C2`: the growth in the test on NCI-H23 lung was 23.9%; in the test with NCI-H226 lung, 10.6%; with NCI-H322M lung, 41.9%; in the test with HOP-62 NSCLC, 6.07% (active); in the test with NCI-H460 lung it was 5.4% (active); with HOP-92 NSCLC, 52.8%. In addition, the growth in the test with NCI-H522 lung is -23.6% (active); in the test on A549/ATCC NSCLC, 16.6%; in the test with 786-0 renal, 18.2%; in the test on COLO 205 colon, -60.1% (active); in the test with DU-145 prostate it was 16.6%; in the test with K-562 leukemia, 12%. Also, the growth was 54.4% with MALME-3M melanoma; 11.9% with MDA-MB-231 breast; 22.9% in the test with SF-268 CNS; -11.2% (active) with SF-295 CNS; -29.9% (active) in the test on SF-539 CNS; 2.68% (active) with M14 melanoma.
Regarding `ClCCN(CCCl)c1ccc(-n2cnc3c(Cl)ncnc32)cc1`, the growth in the test on NCI-H23 lung was -69% (active); in the test with NCI-H226 lung it was 97.5%; with NCI-H322M lung, 58.7%; in the test with HOP-62 NSCLC it was 87%; in the test with NCI-H460 lung, 47.8%; with HOP-92 NSCLC it was -1.92% (active). The growth is -76.9% (active) with NCI-H522 lung; 85.2% in the test on A549/ATCC NSCLC; 106% in the test with 786-0 renal; 65.8% in the test on COLO 205 colon; 21.9% in the test with DU-145 prostate; -2.07% (active) in the test on K-562 leukemia. The growth is 62.9% in the test on MDA-MB-231 breast; -57.2% (active) with RXF 393 renal; -11.9% (active) in the test with SF-268 CNS; 87% in the test on SF-295 CNS; 115% in the test on SF-539 CNS; 49.7% in the test with UACC-257 melanoma. For the same molecule, the growth in the test with M14 melanoma was 33.3%.
In the case of `CC1(C)[C@H](O)[C@H](F)C[C@@]2(C)Oc3ccc(C(=O)Nc4ccc5c(c4)NC(=O)C54CCN(CCCCC#N)CC4)cc3C[C@H]12`, the growth in the test on NCI-H23 lung was 55.4%; in the test on NCI-H226 lung it was 69.9%; with NCI-H322M lung it was 91.9%; in the test on HOP-62 NSCLC, 12.8%; with NCI-H460 lung it was 21.3%; in the test with HOP-92 NSCLC, 41.7%. Besides, the growth in the test with NCI-H522 lung is -4.72% (active); in the test with A549/ATCC NSCLC, 19.5%; with 786-0 renal it was 21.5%; in the test on COLO 205 colon, -23.7% (active); in the test on DU-145 prostate it was 48.5%; in the test on K-562 leukemia it was 2.93% (active). Further, the growth with MALME-3M melanoma is 13.5%; in the test with MDA-MB-231 breast it was 28.8%; in the test with SF-268 CNS it was 43.6%; in the test on SF-295 CNS it was -59.6% (active); with SF-539 CNS, 8.86% (active); with M14 melanoma, -6.54% (active).
